Screens: PubChem BioAssay, several laboratories
Only some compounds are listed: those with a hit (about 7.6% of all), similar ones and a draw of the others.
Cav3 T inh: inhibitors of human Cav3.2 T-type calcium channel. O95180. Cav3.2-expressing cells, Fluo-4 calcium fluorescence FDSS; stronger effect = lower value. B-score at 10 µM. 100,000 compounds, 4% hits;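 active means single-dose well whose peak fluorescence ratio is a statistical outlier from its plate by either plate-standardised score or position-corrected B-score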
M1 antag: antagonists of rat M1 muscarinic receptor. CHO-M1 cells, Fluo-4 calcium, ACh EC80 antagonist mode; stronger effect = lower value. B-score at 10 µM. 64,000 compounds, 3.4% hits. AID 628;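 active means calcium fluorescence response, raw or row-and-column corrected B-score, differing from the plate sample mean either way at a set confidence level, mostly lower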
Target sequence (P08482 whole entry, looked up): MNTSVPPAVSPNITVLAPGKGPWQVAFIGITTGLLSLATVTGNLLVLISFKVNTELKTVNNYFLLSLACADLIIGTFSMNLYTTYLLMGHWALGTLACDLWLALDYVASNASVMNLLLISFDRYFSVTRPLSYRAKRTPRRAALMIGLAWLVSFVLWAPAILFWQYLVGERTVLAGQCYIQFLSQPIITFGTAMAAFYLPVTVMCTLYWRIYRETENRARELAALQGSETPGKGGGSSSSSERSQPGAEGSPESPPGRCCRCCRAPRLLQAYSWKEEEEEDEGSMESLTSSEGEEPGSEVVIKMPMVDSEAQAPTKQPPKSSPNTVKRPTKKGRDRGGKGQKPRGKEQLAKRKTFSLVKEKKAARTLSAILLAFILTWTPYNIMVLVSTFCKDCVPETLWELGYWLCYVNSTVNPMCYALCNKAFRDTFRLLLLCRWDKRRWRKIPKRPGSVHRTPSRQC
M1 agonist: activates the M1 muscarinic receptor. CHO-M1 cells, Fluo-4 calcium fluorescence, agonist mode; stronger effect = higher value. B-score at 10 µM. 64,000 compounds, 3% hits. AID 626;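 active means fluorescence rise, raw or as B-score row- and column-corrected plate score, outside the 99.7% band of its plate's samples, either direction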
PLAP activator: activators of human placental alkaline phosphatase | purified PLAP enzyme, luminescent substrate read-out; stronger effect = higher value | activation fold at 20 µM | 96,000 compounds, 1.2% hits; in the data active means activation fold above about 2
M1 ag confirm: confirmation of rat M1 muscarinic receptor agonists. shares compounds with M1 agonist. CHO-M1 cells, Fluo-4 calcium fluorescence, agonist mode; actives lie on both sides. fluorescence change (max-min) at 10 µM. 1,700 compounds, 19% hits;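 active means fluorescence change differs from the solvent-only DMSO control mean at a set confidence level in both duplicate runs; inconclusive means differs from solvent-only control mean in just one of two runs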;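 further: an EC20 dose of acetylcholine follows compound addition during the same imaging run; raw fluorescence intensity difference in instrument units with no normalization to controls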
M4 agonist ctr: counter-screen for M1 agonists: activity at rat M4 receptor; CHO M4/Gqi5 cells, Fluo-4 calcium fluorescence, agonist mode; actives lie on both sides; fluorescence change (max-min) at 10 µM; shares compounds with M1 agonist; 1,700 compounds, 9% hits;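 active means fluorescence change differing from the plate's solvent-only control wells at 99.7% confidence in both duplicates, whether higher or lower; inconclusive means differs from solvent controls in only one of two duplicates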
Active calls of the source: *; ? = inconclusive; · = no result shown.

SMILES	Cav3 T inh	M1 antag	M1 agonist	PLAP activator	M1 ag confirm	M4 agonist ctr
CC1CCCCC1NS(=O)(=O)c1ccc(S(=O)(=O)NCc2ccncc2)cc1 (stereo not drawn)	0.54	-0.49	3.5*	1.1	-11	-9.6
ONC=Nc1cccc2nonc12	-0.12	-0.66	-0.92	0.8	·	·
COc1ccccc1C1C=C(c2ccc(Cl)cc2)Nc2nc(NS(C)(=O)=O)nn21 (stereo not drawn)	-0.91	1	54*	1.4	88*	62
Cc1nc(NCCCn2ccnc2)c2ccccc2n1	0.013	0.24	-0.022	1	·	·
NCCCC[C@@H]1NC(=O)c2cc([N+](=O)[O-])cc(I)c2SC[C@@H](C(N)=O)NC(=O)[C@H](Cc2ccc(O)cc2)NC1=O	1	·	·	·	·	·
CCOC(=O)SC1=N/C(=C\c2ccc(N(C)C)cc2)C(=O)S1	·	0.66	10*	0.5	?	?
Cn1c(=O)c(C(=O)Nc2cccnc2)c(O)c2ccccc21	·	-0.42	-0.074	·	·	·
Nc1nc(SCC(=O)NC2CCCCCC2)[nH]c(=O)c1-c1ccccc1	1.1	·	·	1	·	·
COC(=O)c1ccc(OCC2c3cc(OC)c(OC)cc3CCN2C(=O)c2ccco2)cc1 (stereo not drawn)	-1.7	-2.4*	11*	1.1	-15	?
c1cc2c(cc1-c1cnc3n1CCC3)OCCO2	-0.82	-2.5	2.6*	0.9	?	-61
Cc1cc(C)c(NC(=O)C2CCCN2CCO)c(C)c1 (stereo not drawn)	·	0.22	2*	0.9	1.8	-8.9
CCC1Oc2ccc(C)cc2N(CC(=O)N(Cc2ccncc2)Cc2ccco2)C1=O (stereo not drawn)	-1.4	·	·	·	·	·
O=C(CSc1nnc(CNc2ccc(F)cc2)o1)N1CCN(C(=O)c2ccco2)CC1	-1.9	-0.34	-0.18	1.3	·	·
O=C(Nc1ccn(Cc2ccccc2F)n1)c1ccc(COc2ccccc2Cl)cc1	·	·	·	1.1	·	·
Cn1ncc(Cl)c1C(=O)NC(=S)Nc1sc2c(c1C#N)CCCCC2	-0.21	·	·	1	·	·
CCN1CCN(c2nc(C)nc3c2sc(=S)n3C)CC1	-0.078	-0.2	-2.6*	1.2	-11	-24
Cc1nc2ccc(NC(=S)NC(C)C)cc2nc1C	1.2	·	·	1.2	·	·
COc1ccc(-c2cc(C(F)(F)F)n3nc(C(=O)Nc4cc(C)on4)cc3n2)cc1OC	·	-0.43	24*	1.5	179*	53
COc1ccccc1NC(=S)N1CCC(NC(=O)NC23CC4CC(CC(C4)C2)C3)CC1	-0.79	·	·	1.6	·	·
COc1ccc(C(=O)Nc2ccccc2C(=O)NCc2ccco2)cc1OC	-0.098	-0.87	6.6*	1.1	-2.9	-25
COc1ccccc1NC(=O)c1ccccc1-c1nc(-c2ccccc2OC)no1	-2.6	-1.4	7.3*	1.5	-29*	-50
CN1CCC23c4ccccc4NC1C21CCN(C)C3Nc2ccccc21	0.094	·	·	·	·	·
CCC(=O)c1cc(F)c(N2CCN(C(=O)Cc3ccccc3)CC2)cc1C	0.51	-1.2*	2.7*	1.6	2.7	-26
CC1CC(C)CN(CCCNC(=O)C2CCC(=O)N2C2CCCC2)C1 (stereo not drawn)	0.2	0.45	0.77	1.2	·	·
NC(=O)C1CCN(c2ncnc3c2c(-c2ccccc2)cn3-c2ccccc2)CC1	2.4	-1.5	3.7*	1.3	?	-62
SMILES	Cav3 T inh	M1 antag	M1 agonist	PLAP activator	M1 ag confirm	M4 agonist ctr
COc1cccc(-c2ccc(-c3noc(-c4ccccc4F)n3)c(OC)n2)c1	-3.4	0	15*	0.8	16	-46
COc1ccc2nc(NC(=O)CN(c3ccc(C)cc3)S(=O)(=O)c3c(C)nn(C)c3C)sc2c1	-3.1	0.31	-0.34	1.5	·	·
CCOc1ccccc1-n1nnnc1SCC(=O)NC(=O)NCc1ccco1	-3.4	-0.26	3.3*	1.4	-6.2	-30
Nc1ncnc2c1nc(Br)n2[C@@H]1O[C@@H]2COP(=O)(O)O[C@H]2[C@H]1O	0.19	·	·	·	·	·
Cc1ccc(C)c(OCC(O)CN2C(C)CCCC2C)c1 (stereo not drawn)	0.27	-1.5*	2.5*	0.9	-29*	-55
Cc1ccc(O)c(NC(=O)c2ccco2)c1	0.29	0.7	1.7	1.2	·	·
COc1ccc(OC)c(NC(=O)CSc2ccccc2)c1	-1.7	-0.073	0.062	0.8	·	·
CS(=O)(=O)N1CCN(CC2CC3C=CC2C3)CC1 (stereo not drawn)	-0.39	-6.8*	37*	0.9	208*	-53
Cc1ccc(S(=O)(=O)N2CCOCC2)cc1C(=O)OCC(=O)N1c2ccccc2NC(=O)C1(C)C	0.73	·	·	1.3	·	·
O=S(=O)(NCc1cn2ccsc2n1)c1cccs1	-0.8	0.2	0.43	1.2	·	·
CN1c2ccccc2C(O)=C(C(=S)Nc2ccccc2)S1(=O)=O	-0.43	·	·	1.1	·	·
Cc1ccc2occ(C(c3nnnn3C3CCCC3)N3CCN(C(=O)c4ccco4)CC3)c(=O)c2c1 (stereo not drawn)	0.71	-2	2.7*	1.6	?	?
COc1ccc(-c2nc(CSCC(=O)NCc3ccco3)c(C)o2)cc1	-0.23	1	0.025	1.2	·	·
O=C(Nc1ccc(F)cc1)N(Cc1ccco1)Cc1cc2cc3c(cc2[nH]c1=O)OCO3	0.32	0.79	-2.5*	0.9	-13	-22
COc1ccc(NS(=O)(=O)c2ccc(SC)cc2)cc1	-2.3	-1.8	-1.3	1.3	·	·
O=C(Nc1ccc(S(=O)(=O)N2CCOCC2)cc1)C1CCCCC1	0.21	0.38	0.31	0.9	·	·
O=C(NCC(=O)N(c1ccccc1)C(C(=O)NCC1CCCO1)c1ccccc1)c1ccco1 (stereo not drawn)	-0.077	-0.32	8.3*	1.7	?	-54
CC1CCCC(C)N1C(=O)CSc1nc(N)c(-c2ccccc2)c(=O)[nH]1 (stereo not drawn)	-0.55	·	·	1.1	·	·
Cc1cc(NC(=O)c2ccccc2-c2ccccc2C(=O)O)no1	·	0.43	-0.37	·	·	·
Cc1ccc(NC(=O)COC(=O)CCc2c[nH]c(=O)[nH]2)cc1	·	-0.033	7.3*	1.1	27	-1.3
COc1ccccc1NC(=O)CN(Cc1ccco1)C(=O)c1ccc(-n2nc(C)cc2C)cc1	-0.025	0.18	5.9*	1.5	-17	?
COc1ccc(C(=O)Nc2ccc(Cl)cc2C(=O)NCc2ccco2)cc1OC	-1.5	-0.1	13*	1	-14	-16
